Measurements taken from PubChem BioAssay (EPA / NIEHS).
Calls of active or inactive are those of the source. How the source made its calls: active means hit-call score of the fitted dose curve at least 0.9, where 1 is the maximum; inactive means score below 0.9.

assay: CCTE_Simmons_MITO_inhib_resp_rate: CCTE's HepG2 Seahorse XF Respirometric Screening Assay at Inhibited Respiratory State [full ETC block], Simmons Lab (AID 2284006); details: actives raise or lower the signal
Description: CCTE_Simmons_MITO is cell-based, respirometric assay using HepG2 cells and a Seahorse XF Analyzer to measure oxygen consumption rates over four temporal phases spanning a total of 72 minutes: pre-injection (pre-treatment), basal (following test compound injection), maximal (following FCCP uncoupler injection), and inhibited (following rotenone/antimycin A injection)CCTE_Simmons_MITO_inhib_resp_rate is one of 4 assay components calculated from the CCTE_Simmons_MITO assay. It is designed to make measurements of inhibited respiration using a form of respirometric reporter, as detected with […] signals by Seahorse XF96 technology. Data from the assay component CCTE_Simmons_MITO_inhib_resp_rate was analyzed at the endpoint, CCTE_Simmons_MITO_inhib_resp_rate_OCR, with bidirectional fitting relative to DMSO as the negative control and baseline of activity. Using a type of respirometric reporter, measures of inhibited respiration for gain or loss-of-signal activity can be used to understand cellular oxygen consumption as it relates to cellular respiration. To generalize the intended target to other relatable targets, this assay endpoint is annotated to the mitochondria intended target family, where the subfamily is respiration.
Test chemicals were administered as a titrated series of 7 concentrations from 125 nM up to 100 uM [final] prior to kinetic endpoint detection at 6 minute intervals [3 min mix followed by 3 minutes measure] for 72 minutes. Three biological replicates of technical singles were run for every chemical concentration tested. Dimethylsulfoxide [DMSO] was used as the vehicle control. The electron transport chain inhibitor fenpyroximate was used as the positive control for decreased basal respiration and was administered as a titrated series of 6 concentrations from 250 nM up to 2.75 uM [final] with technical triplicates for the top concentration only. The uncoupler 2,4-dintirophenol was used as the positive control for increased basal respiration and was administered as a titrated series of 6 concentrations from 938 nM up to 40 uM [final] with technical triplicates for the top concentration only. A Seahorse XF Analzyer is required to measure the response.

Compound | outcome | AC50
CCCCCCCCCC[N+](C)(C)CCCCCCCCCC | inactive | –
CC(c1ccc(O)cc1)(c1ccc(O)cc1)c1ccc(O)cc1 | inactive | –
Oc1c(Cl)c(Cl)c(Cl)c(Cl)c1Cl | inactive | –
CCC(C)(c1ccc(O)cc1)c1ccc(O)cc1 | inactive | –
O=C(O)C(F)(F)C(F)(F)C(F)(F)C(F)(F)C(F)(F)C(F)(F)C(F)(F)C(F)(F)C(F)(F)F | inactive | –
C[C@]12CCC(=O)C=C1CC[C@@H]1[C@@H]2CC[C@@]2(C)[C@H]1CC[C@]2(C)O | inactive | –
O=C(O)C(F)(F)C(F)(F)C(F)(F)C(F)(F)C(F)(F)C(F)(F)C(F)(F)C(F)(F)F | inactive | –
CCSC(=O)N(CC)C1CCCCC1 | inactive | –
CC(C)(O)C(=O)Nc1ccc([N+](=O)[O-])c(C(F)(F)F)c1 | inactive | –
CCC(C)c1cc([N+](=O)[O-])cc([N+](=O)[O-])c1O (centres undefined) | inactive | –
NS(=O)(=O)C(F)(F)C(F)(F)C(F)(F)C(F)(F)C(F)(F)C(F)(F)C(F)(F)C(F)(F)F | inactive | –
CCNc1nc(NC(C)C)nc(SC)n1 | inactive | –
N#Cc1ccc(N(CC(N)=O)CC(F)(F)F)cc1C(F)(F)F | inactive | –
Oc1ccc(C(c2ccc(O)cc2)(C(F)(F)F)C(F)(F)F)cc1 | inactive | –
CO/C=C(/C(=O)OC)c1ccccc1COc1cccc(C(F)(F)F)n1 | – | 1100 nM (active)
COc1ccc(O)c(C(C)(C)C)c1 | inactive | –
CCC(=O)O[C@H]1CC[C@H]2[C@@H]3CCC4=CC(=O)CC[C@]4(C)[C@H]3CC[C@]12C | inactive | –
C[C@]12CCC(=O)C=C1CC[C@@H]1[C@@H]2CC[C@]2(C)C(=O)CC[C@@H]12 | inactive | –
CC(C)(c1ccccc1)c1ccc(O)cc1 | inactive | –
